From PubChem BioAssay (EPA / NIEHS) come the findings set out here.

Active and inactive are the calls of the source. The calls were made as follows: active = hit-call score of the fitted dose curve at least 0.9, where 1 is the maximum; inactive = score below 0.9.

The test can be described thus: BSK_3C_uPAR: BioMAP Diversity Plus: 3C Assay for Urokinase-type plasminogen activator receptor (uPAR) Biomarker Activity (AID 2282998). Conditions: BioMAP 3C HUVEC, uPAR biomarker ELISA; actives raise or lower the signal. The procedure:
BSK_3C is a cell-based, multiplexed-readout assay that uses umbilical vein endothelium, a human vascular primary cell, with measurements taken at 24 hours after chemical dosing in a 96-well plate.BSK_3CAR is an assay component measured in the BSK_3C assay. It measures uPAR antibody related to regulation of gene expression using ELISA technology.Data from the assay component BSK_3CAR was analyzed into 1 assay endpoint. This assay endpoint, BSK_3CAR, was analyzed with bidirectional fitting relative to DMSO as the negative control and baseline of activity. Using a type of binding reporter, gain or loss-of-signal activity can be used to understand changes in the signaling as they relate to the gene PLAUR. Furthermore, this assay endpoint can be referred to as a primary readout, because this assay has produced multiple assay endpoints where this one serves a signaling function. To generalize the intended target to other relatable targets, this assay endpoint is annotated to the cytokine intended target family, where the subfamily is plasmogen activator.
The levels of cell surface (or secreted, indicated by the prefix "s") biomarker endpoints were measured by ELISA. Overt cytotoxicity to cells in confluent adherent cultures (all systems other than the BT system) was assessed by measuring total protein levels using sulforhodamine B (SRB) staining in parallel cultures at the time of biomarker measurements, indicated as SRB endpoints. For proliferation assays for adherent cell types, individual cell types are cultured at sub-confluence and relative cell numbers quantified by SRB staining at time points optimized for each system (48 h: 3C and CASM3C systems; 72 h: BT and HDF3CGF systems; 96 h: SAg system). SRB was performed by staining cells with 0.1% SRB after fixation with 10% TCA and reading wells at 560 nm.Viability and proliferation of PBMC (T cells) was quantified by Alamar Blue reduction for the SAg and BT systems. For PBMC viability (referred to as PBMC Cytotoxicity within the assay endpoint names), cells were plated (75,000/well in a 96-well plate) and then chemical samples added for 1 h before addition of activators, SEB and TSST-1 (20 ng/mL final concentration each). Cells were incubated for 90 h. Then, Alamar Blue (20 uL/well) (Invitrogen, Cat DAL1100) was added for 6 h, and the plates were read with a fluorescence microplate reader at 546/580 nm (excitation/emission). For PBMC proliferation, cells were plated and activated as above but incubated for only 16 h prior to addition of Alamar Blue. Plates were read after 6 h.
Background: In an ELISA, binding on a coated surface is turned into a signal by an enzyme label.
In the case of `C[C@]12C=CC(=O)C=C1CC[C@@H]1[C@@H]2C(=O)C[C@@]2(C)[C@H]1CC[C@]2(O)C(=O)CO`, the result was inactive. The same measure, in the same setting: then `O=C(OCCCCCOC(=O)c1ccccc1)c1ccccc1`, with “inactive”; and `CC(C)c1ccc(C(=O)N=C(N)N)cc1S(C)(=O)=O`, with “inactive”.

For `CC(=O)C(C)=CC1C(C)=CCCC1(C)C` (stereo not given), the result was inactive. Still for that read-out and setting: then `NCCO`, with “inactive”; and `Cc1ccc(C)c(O)c1C`, with “inactive”. For the compound `CCCCCC(=O)O`, the outcome was inactive.

As for `CC=Cc1ccc(O)c(OC)c1`, the result was inactive. For `CCCCCCCCCCCC(=O)OC`, the outcome was inactive. Still for that read-out and setting: in the case of `c1cc(-c2ccncc2)ccn1` it was “inactive”; in that of `C=CCc1ccc(O)c(OC)c1`, “inactive”; in that of `NCC1(Cc2noc(=O)[nH]2)CCCCC1`, “inactive”. With `Nc1ccc2c(c1)C(=O)c1ccccc1C2=O`, the half-maximal activity concentration (AC50) was 6.96 µM (active). In the case of `CC1=C(/C=C/C(C)=C/C=C/C(C)=C/CO)C(C)(C)CCC1`, the outcome was inactive. Same read-out and setting: in the case of `Cc1cccc(C)c1O` it was “inactive”. On the same count and under the same terms, in the case of `FC(F)(F)C(F)(F)C(F)(F)C(F)(F)C(F)(F)C(F)(F)CCI` it was “inactive”.

As to `CCCCCCC(=O)OCC`, the outcome was inactive.

Regarding `Cc1ccc(C(C)C)c(O)c1`, the outcome was inactive. On the same count and under the same terms, then `Oc1ccc2c(c1)OC[C@@H](N1CCC(O)(c3ccc(F)cc3)CC1)[C@H]2O`, with “inactive”; and `Cc1cc(NC(=O)C(=O)O)cc(C)c1Oc1ccc(O)c2c1CCC2`, with “inactive”; and `CCCCc1ccc2c(n1)[C@@H](c1ccc(OC)cc1C[C@H](C)C(=O)O)[C@H](C(=O)O)[C@H]2c1ccc2c(c1)OCO2`, with “inactive”. Still for that read-out and setting: in the case of `Oc1ccc2ccccc2c1N=Nc1ccccc1` it was “inactive”. For `O=C(O)CCCCC(=O)O`, the outcome was inactive. Still for that read-out and setting: then `CCCCCCCCCCO`, with “inactive”. On the same count and under the same terms, then `Cc1ccc(Cl)cc1`, with “inactive”; and `CN1CCCC1=O`, with “inactive”. Same read-out and setting: in the case of `COc1ccc(C)cc1N` it was “inactive”. For `CNCc1cc(F)ccc1Oc1ccc(Cl)c(Cl)c1`, the concentration at half-maximal activity (AC50) was 30.9 µM (active).

Consider `O=C(O)Cc1ccccc1Nc1c(Cl)cccc1Cl`, for which the result was inactive.

As for `COc1ccc(S(=O)(=O)N2C(=O)[C@@](c3ccccc3OC)(N3C[C@H](O)C[C@H]3C(=O)N(C)C)c3cc(Cl)ccc32)c(OC)c1`, the half-maximal activity concentration (AC50) is 20 µM (active). On to `O=[N+]([O-])C(CO)(CO)CO`, for which the outcome was inactive. Same read-out and setting: then `COc1cc(S(=O)(=O)O)c(C)cc1N=Nc1c(O)ccc2cc(S(=O)(=O)O)ccc12`, with “inactive”; and `OC[C@@H](O)[C@@H](O)[C@H](O)[C@H](O)CO`, with “inactive”; and `CC1(C)CC(N=C=O)CC(C)(CN=C=O)C1` (stereo not given), with “inactive”. The same measure, in the same setting: then `O=c1[nH]cc(F)c(=O)[nH]1`, with “inactive”. The same measure, in the same setting: then `CCOC(=O)CCC(=O)OCC`, with “inactive”; and `NC(=O)Cn1c(=O)cc(CCN2CCN(c3nccc4sccc34)CC2)c2ccc(F)cc21`, with “inactive”. For the compound `CCOC(=O)C(C)(C)Oc1ccc(Cl)cc1`, the result was inactive. Still for that read-out and setting: in the case of `COCCOCCOC` it was “inactive”. As for `Cc1ccc(N(C)C)cc1`, the outcome was inactive.

A word on the AC50: it is the concentration at which the activity in the assay is half-maximal.
